# Assay results taken from article PMC7862700, “An all-to-all approach to the identification of sequence-specific readers for epigenetic DNA modifications on cytosine”.
# Legend:
# Test in all cases: DAPPL (digital affinity profiling via proximity ligation, sequencing); 10 mM Tris-HCl pH 7.5, 50 mM NaCl, 1 mM DTT, 4% glycerol, room temperature, 30 min; GST-TFs on glutathione beads, 16-mer random dsDNA library, 0.1% formaldehyde crosslink after washing; high values mean tight binding
# FLI1 = target: T1, FLI1 (Homo sapiens, UniProt Q01543 1-452); conditions: protein: recombinant; tags: N-terminal GST; dsDNA, one strand shown
# T1 sequence: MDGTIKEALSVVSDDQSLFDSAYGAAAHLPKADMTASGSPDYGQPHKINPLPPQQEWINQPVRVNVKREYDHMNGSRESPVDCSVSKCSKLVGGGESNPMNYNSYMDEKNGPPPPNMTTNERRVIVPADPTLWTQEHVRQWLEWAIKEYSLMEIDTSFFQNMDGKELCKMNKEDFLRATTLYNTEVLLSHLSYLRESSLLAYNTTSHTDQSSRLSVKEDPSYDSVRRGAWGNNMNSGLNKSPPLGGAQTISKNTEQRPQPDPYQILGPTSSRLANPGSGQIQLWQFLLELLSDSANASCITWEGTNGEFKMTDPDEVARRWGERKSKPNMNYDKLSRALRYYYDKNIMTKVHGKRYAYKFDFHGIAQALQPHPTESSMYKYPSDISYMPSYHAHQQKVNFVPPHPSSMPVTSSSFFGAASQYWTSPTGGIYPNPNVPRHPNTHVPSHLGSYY
# Method in brief: (§1)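 Yeast served to express human transcription factors as GST fusions, which were then captured on glutathione beads and labelled with DNA barcodes. Pooled with a tag-only sample, they were incubated with 200 nmole of a 16-mer random double-stranded DNA library for 30 min at room temperature in Tris/NaCl/DTT/glycerol buffer, washed, crosslinked with 0.1% formaldehyde, ligated by proximity, amplified by PCR and sequenced. Dividing each hexamer's read frequency for a factor by its frequency for the tag-only sample gives the binding signal.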
# ELK1 = target: T2, ELK1 (Homo sapiens, UniProt P19419 1-428); conditions: protein: recombinant; tags: N-terminal GST; dsDNA, one strand shown
# T2 sequence: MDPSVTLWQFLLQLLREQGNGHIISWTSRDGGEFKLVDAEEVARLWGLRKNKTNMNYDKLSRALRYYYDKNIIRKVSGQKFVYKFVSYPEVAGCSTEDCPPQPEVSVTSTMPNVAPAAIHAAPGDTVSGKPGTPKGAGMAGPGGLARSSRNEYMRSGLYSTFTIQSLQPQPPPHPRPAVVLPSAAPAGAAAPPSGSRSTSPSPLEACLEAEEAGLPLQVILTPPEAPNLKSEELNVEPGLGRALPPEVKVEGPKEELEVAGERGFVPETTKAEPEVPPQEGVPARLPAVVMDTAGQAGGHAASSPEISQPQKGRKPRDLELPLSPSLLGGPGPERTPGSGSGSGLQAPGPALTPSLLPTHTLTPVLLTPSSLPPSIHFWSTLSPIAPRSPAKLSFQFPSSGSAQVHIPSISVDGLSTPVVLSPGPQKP
# Method in brief: as §1
# GABPA = target: T3, GABPA (Homo sapiens, UniProt Q06546 1-454); conditions: protein: recombinant; tags: N-terminal GST; dsDNA, one strand shown
# T3 sequence: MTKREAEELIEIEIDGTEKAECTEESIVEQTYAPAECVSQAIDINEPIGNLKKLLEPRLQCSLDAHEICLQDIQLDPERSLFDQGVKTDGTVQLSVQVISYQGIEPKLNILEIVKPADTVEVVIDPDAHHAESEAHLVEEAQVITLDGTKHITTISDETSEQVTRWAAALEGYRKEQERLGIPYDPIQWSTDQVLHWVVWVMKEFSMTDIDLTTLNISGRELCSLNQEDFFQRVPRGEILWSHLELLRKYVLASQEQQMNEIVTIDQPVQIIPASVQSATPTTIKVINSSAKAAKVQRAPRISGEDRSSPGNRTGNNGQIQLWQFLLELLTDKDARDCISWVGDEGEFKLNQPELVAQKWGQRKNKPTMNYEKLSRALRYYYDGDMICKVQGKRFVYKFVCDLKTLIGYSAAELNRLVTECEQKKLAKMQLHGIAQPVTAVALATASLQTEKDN
# Method in brief: as §1
# ERG = target: T4, ERG (Homo sapiens, UniProt P11308 1-479); conditions: protein: recombinant; tags: N-terminal GST; dsDNA, one strand shown
# T4 sequence: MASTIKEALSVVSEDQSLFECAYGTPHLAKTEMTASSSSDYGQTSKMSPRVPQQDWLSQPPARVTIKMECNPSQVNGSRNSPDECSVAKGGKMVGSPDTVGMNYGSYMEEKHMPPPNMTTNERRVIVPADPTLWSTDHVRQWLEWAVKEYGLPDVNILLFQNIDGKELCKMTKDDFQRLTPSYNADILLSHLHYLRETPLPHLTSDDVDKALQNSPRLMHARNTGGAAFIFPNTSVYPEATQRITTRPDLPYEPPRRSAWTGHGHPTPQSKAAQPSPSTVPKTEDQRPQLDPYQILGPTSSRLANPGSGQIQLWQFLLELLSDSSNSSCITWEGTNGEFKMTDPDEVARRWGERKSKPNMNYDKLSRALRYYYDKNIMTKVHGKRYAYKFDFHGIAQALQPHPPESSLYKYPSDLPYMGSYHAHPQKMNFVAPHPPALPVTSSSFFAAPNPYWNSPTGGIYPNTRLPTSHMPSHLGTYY
# Method in brief: as §1
# ELF1 = ELF1 (Homo sapiens, UniProt P32519 1-619); conditions: protein: recombinant; tags: N-terminal GST; dsDNA, one strand shown
# Method in brief: as §1
# EHF = target: T5, EHF (Homo sapiens, UniProt Q9NZC4 1-300); conditions: protein: recombinant; tags: N-terminal GST; dsDNA, one strand shown
# T5 sequence: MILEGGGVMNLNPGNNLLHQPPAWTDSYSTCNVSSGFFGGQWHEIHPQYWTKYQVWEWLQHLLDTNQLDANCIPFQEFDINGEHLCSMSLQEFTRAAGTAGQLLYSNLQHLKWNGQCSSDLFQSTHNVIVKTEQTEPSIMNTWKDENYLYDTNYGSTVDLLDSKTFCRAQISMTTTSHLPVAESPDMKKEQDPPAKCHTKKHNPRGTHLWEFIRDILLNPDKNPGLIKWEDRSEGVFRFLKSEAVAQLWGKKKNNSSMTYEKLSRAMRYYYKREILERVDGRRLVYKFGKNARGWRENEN
# Method in brief: as §1
# SPI1 = SPI1 (Homo sapiens, UniProt P17947 1-270); conditions: protein: recombinant; tags: N-terminal GST; dsDNA, one strand shown
# Method in brief: as §1
# SPIB = SPIB (Homo sapiens, UniProt Q01892 1-262); conditions: protein: recombinant; tags: N-terminal GST; dsDNA, one strand shown
# Method in brief: as §1
# ELK3 = target: T6, ELK3 (Homo sapiens, UniProt P41970 1-407); conditions: protein: recombinant; tags: N-terminal GST; dsDNA, one strand shown
# T6 sequence: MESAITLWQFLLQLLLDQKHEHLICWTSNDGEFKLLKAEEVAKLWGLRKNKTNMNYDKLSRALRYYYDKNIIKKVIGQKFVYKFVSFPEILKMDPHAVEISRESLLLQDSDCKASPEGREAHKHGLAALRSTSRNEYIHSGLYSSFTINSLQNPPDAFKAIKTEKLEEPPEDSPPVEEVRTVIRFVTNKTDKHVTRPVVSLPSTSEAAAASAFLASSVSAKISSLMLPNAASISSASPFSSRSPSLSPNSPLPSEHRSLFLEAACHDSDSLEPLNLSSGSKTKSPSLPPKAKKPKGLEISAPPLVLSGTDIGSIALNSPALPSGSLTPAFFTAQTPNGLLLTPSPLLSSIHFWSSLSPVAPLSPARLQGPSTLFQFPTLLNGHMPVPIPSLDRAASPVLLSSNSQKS
# Method in brief: as §1
# FEV = target: T7, FEV (Homo sapiens, UniProt Q99581 1-238); conditions: protein: recombinant; tags: N-terminal GST; dsDNA, one strand shown
# T7 sequence: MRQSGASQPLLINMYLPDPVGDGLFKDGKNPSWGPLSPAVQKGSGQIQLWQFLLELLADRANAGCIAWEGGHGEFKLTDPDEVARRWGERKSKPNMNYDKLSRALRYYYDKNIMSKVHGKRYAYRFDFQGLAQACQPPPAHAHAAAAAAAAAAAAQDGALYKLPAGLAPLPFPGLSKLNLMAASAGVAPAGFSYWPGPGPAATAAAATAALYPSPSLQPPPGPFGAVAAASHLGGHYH
# Method in brief: as §1
# ETV5 = ETV5 (Homo sapiens, UniProt P41161 1-510); conditions: protein: recombinant; tags: N-terminal GST; dsDNA, one strand shown
# Method in brief: as §1
# HSF1 = HSF1 (Homo sapiens, UniProt Q00613 1-529); conditions: protein: recombinant; tags: N-terminal GST; chain copies: 3; dsDNA, one strand shown
# Method in brief: as §1
# SPIC = target: T8, SPIC (Homo sapiens, UniProt Q8N5J4 1-248); conditions: protein: recombinant; tags: N-terminal GST; dsDNA, one strand shown
# T8 sequence: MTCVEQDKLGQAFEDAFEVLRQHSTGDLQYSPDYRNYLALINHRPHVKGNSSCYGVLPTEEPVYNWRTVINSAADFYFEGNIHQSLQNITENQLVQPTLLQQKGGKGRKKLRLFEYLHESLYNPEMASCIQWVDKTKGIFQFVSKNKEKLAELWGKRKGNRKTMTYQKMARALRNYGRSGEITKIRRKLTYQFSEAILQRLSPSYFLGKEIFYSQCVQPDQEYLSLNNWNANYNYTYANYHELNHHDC
# Method in brief: as §1
# ELF4 = ELF4 (Homo sapiens, UniProt Q99607 1-663); conditions: protein: recombinant; tags: N-terminal GST; dsDNA, one strand shown
# Method in brief: as §1
# ELK4 = target: T9, ELK4 (Homo sapiens, UniProt P28324-2 1-405); conditions: protein: recombinant; tags: N-terminal GST; dsDNA, one strand shown
# T9 sequence: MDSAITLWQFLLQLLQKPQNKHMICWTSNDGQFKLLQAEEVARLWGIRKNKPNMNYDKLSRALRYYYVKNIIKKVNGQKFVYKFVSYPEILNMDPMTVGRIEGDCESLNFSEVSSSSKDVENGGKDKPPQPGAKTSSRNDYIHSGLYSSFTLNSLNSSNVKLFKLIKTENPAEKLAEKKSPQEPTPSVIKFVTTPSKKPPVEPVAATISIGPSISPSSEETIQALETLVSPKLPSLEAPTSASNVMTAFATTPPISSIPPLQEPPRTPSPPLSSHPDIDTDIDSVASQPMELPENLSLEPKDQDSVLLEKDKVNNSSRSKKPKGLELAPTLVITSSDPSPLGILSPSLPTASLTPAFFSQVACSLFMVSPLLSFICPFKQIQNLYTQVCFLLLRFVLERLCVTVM
# Method in brief: as §1
# ETV2 = target: T10, ETV2 (Homo sapiens, UniProt O00321 1-342); conditions: protein: recombinant; tags: N-terminal GST; dsDNA, one strand shown
# T10 sequence: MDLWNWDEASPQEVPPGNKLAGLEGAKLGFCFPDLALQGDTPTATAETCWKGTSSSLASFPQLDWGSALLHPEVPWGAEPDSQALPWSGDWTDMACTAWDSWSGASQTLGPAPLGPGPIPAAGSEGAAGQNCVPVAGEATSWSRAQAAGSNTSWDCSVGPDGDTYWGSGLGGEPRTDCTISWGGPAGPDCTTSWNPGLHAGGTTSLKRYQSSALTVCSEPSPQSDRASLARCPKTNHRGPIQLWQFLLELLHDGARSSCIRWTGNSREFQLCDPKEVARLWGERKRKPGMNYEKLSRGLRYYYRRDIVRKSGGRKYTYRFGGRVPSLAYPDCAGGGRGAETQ
# Method in brief: as §1
# ELF3 = target: T11, ELF3 (Homo sapiens, UniProt P78545 1-371); conditions: protein: recombinant; tags: N-terminal GST; dsDNA, one strand shown
# T11 sequence: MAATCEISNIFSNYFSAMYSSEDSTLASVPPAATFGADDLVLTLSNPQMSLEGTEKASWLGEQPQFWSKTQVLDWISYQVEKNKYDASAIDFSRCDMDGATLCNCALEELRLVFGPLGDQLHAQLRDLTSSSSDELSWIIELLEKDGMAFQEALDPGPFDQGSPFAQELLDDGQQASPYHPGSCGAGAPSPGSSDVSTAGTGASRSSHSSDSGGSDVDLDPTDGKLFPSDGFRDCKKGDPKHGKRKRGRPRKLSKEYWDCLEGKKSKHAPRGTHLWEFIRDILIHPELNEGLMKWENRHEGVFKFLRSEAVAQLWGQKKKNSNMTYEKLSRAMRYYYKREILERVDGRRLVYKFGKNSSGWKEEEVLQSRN
# Method in brief: as §1
# CRX = CRX (Homo sapiens, UniProt O43186 1-299); conditions: protein: recombinant; tags: N-terminal GST; dsDNA, one strand shown
# Method in brief: as §1
# ETV1 = ETV1 (Homo sapiens, UniProt P50549 1-477); conditions: protein: recombinant; tags: N-terminal GST; dsDNA, one strand shown
# Method in brief: as §1
# Sequence of CRX (O43186 whole entry): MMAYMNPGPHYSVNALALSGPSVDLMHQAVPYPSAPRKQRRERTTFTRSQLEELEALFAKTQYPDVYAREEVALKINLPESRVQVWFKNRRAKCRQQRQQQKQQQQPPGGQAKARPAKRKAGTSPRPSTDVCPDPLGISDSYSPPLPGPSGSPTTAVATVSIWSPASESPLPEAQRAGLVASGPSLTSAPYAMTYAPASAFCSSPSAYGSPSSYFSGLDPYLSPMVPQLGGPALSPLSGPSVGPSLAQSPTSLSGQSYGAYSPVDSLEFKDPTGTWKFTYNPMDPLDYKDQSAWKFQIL
# Sequence of HSF1 (Q00613 whole entry): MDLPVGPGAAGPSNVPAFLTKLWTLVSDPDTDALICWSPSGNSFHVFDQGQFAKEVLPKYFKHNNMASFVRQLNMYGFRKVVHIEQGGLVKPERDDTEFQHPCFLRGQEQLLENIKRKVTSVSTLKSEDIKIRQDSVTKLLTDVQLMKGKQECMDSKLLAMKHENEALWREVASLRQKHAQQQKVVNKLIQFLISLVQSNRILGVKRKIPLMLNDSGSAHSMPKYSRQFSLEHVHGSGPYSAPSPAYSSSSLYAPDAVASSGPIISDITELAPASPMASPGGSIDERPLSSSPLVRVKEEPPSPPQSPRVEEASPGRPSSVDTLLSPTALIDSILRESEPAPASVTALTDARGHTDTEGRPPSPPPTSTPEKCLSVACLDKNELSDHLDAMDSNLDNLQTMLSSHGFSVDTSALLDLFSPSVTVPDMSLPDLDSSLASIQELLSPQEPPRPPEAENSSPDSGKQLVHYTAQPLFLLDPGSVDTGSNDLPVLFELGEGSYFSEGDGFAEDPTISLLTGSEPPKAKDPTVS
# Sequence of ELF1 (P32519 whole entry): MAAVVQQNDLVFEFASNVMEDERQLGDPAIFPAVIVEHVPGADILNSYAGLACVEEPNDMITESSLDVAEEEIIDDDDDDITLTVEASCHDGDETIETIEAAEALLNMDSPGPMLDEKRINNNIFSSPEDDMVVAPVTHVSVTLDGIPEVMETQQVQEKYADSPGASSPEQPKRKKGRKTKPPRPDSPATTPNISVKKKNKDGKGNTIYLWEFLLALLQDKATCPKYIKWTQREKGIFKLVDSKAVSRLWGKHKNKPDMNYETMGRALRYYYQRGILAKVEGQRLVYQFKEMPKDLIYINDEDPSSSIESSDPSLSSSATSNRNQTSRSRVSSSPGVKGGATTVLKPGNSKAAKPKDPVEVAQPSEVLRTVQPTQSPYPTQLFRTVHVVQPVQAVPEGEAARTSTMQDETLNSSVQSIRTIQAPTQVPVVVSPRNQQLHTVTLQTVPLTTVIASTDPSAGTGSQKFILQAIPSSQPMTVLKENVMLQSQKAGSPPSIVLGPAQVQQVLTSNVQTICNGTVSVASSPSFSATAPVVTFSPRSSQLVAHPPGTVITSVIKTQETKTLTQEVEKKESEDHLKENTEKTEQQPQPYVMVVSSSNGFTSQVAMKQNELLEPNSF
# Sequence of SPIB (Q01892 whole entry): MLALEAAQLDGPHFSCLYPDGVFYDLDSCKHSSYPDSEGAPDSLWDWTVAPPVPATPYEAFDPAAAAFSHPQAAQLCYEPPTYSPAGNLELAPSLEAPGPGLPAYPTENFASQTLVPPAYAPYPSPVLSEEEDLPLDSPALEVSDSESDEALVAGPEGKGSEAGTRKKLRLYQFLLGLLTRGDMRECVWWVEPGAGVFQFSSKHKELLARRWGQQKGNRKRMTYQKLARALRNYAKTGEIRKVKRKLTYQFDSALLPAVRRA
# Sequence of ETV5 (P41161 whole entry): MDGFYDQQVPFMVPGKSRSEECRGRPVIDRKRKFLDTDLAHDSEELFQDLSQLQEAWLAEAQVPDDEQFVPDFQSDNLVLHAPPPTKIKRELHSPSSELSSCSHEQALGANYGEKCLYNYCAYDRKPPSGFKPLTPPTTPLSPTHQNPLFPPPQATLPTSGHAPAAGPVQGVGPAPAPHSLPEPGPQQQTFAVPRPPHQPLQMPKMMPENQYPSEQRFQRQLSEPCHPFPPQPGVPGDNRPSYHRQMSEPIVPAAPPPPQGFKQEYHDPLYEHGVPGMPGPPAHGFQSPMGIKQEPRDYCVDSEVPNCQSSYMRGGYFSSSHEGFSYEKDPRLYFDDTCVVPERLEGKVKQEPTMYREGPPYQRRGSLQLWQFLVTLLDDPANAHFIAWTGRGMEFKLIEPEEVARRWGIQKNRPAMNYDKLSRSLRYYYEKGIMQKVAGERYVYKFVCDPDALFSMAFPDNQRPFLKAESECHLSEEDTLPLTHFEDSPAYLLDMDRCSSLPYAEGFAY
# Sequence of ELF4 (Q99607 whole entry): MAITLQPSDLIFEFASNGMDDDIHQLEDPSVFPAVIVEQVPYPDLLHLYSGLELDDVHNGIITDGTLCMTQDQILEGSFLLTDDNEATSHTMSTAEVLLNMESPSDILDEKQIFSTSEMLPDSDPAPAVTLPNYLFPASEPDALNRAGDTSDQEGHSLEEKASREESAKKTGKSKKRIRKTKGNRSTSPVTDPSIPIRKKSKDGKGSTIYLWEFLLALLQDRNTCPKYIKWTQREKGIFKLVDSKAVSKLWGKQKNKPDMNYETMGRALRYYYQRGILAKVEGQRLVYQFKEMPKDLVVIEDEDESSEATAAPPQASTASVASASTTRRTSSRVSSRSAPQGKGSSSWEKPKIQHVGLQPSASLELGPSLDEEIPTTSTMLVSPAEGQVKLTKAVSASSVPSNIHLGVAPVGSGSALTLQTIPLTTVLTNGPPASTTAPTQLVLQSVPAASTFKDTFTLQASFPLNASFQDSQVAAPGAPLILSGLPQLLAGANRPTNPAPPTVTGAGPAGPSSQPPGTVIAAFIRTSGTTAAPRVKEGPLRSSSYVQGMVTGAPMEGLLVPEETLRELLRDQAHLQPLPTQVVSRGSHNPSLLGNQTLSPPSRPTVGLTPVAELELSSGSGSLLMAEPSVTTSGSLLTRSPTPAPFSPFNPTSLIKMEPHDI
# Sequence of ETV1 (P50549 whole entry): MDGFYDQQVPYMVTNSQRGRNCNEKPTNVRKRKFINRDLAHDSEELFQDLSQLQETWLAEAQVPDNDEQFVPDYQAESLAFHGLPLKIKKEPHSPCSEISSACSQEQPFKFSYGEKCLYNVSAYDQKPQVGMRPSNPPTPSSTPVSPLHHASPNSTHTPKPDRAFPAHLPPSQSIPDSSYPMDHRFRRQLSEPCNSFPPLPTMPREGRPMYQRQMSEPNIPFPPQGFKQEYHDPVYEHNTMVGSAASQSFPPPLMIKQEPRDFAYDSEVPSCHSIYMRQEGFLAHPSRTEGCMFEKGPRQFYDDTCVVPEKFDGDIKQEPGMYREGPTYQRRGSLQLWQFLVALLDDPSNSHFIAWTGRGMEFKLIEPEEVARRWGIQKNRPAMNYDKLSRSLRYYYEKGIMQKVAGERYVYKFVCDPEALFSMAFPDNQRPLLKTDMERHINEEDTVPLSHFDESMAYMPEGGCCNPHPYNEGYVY
sequence,measurement,setting,value
TAACTG,binding signal,FLI1,"1.12 fold enrichment (6-mer frequency, TF over GST control)"
same,binding signal,ELK1,"1.19 fold enrichment (6-mer frequency, TF over GST control)"
same,binding signal,GABPA,"1.24 fold enrichment (6-mer frequency, TF over GST control)"
same,binding signal,ERG,"1.25 fold enrichment (6-mer frequency, TF over GST control)"
same,binding signal,ELF1,"1.27 fold enrichment (6-mer frequency, TF over GST control)"
same,binding signal,EHF,"1.15 fold enrichment (6-mer frequency, TF over GST control)"
same,binding signal,SPI1,"1.21 fold enrichment (6-mer frequency, TF over GST control)"
same,binding signal,SPIB,"1.33 fold enrichment (6-mer frequency, TF over GST control)"
same,binding signal,ELK3,"1.26 fold enrichment (6-mer frequency, TF over GST control)"
same,binding signal,FEV,"1.28 fold enrichment (6-mer frequency, TF over GST control)"
same,binding signal,ETV5,"1.22 fold enrichment (6-mer frequency, TF over GST control)"
same,binding signal,HSF1,"1.25 fold enrichment (6-mer frequency, TF over GST control)"
same,binding signal,SPIC,"1.42 fold enrichment (6-mer frequency, TF over GST control)"
same,binding signal,ELF4,"1.19 fold enrichment (6-mer frequency, TF over GST control)"
same,binding signal,ELK4,"1.23 fold enrichment (6-mer frequency, TF over GST control)"
same,binding signal,ETV2,"1.31 fold enrichment (6-mer frequency, TF over GST control)"
same,binding signal,ELF3,"1.47 fold enrichment (6-mer frequency, TF over GST control)"
same,binding signal,CRX,"1.5 fold enrichment (6-mer frequency, TF over GST control)"
same,binding signal,ETV1,"1.09 fold enrichment (6-mer frequency, TF over GST control)"
